# Assay results from article PMC4552634, “A New Set of Chemical Starting Points with Plasmodium falciparum Transmission-Blocking Potential for Antimalarial Drug Discovery” (PLoS ONE, 2015).
# Read-outs that look alike come from different tables or passages of the source. About 3,200 (25%) of roughly 13,000 compounds showed an effect of 50% or more. The list shows a part of the results.
# System: P. falciparum stage V gametocytes
# Parameters: BacTiter-Glo ATP luminescence viability of purified stage V gametocytes in 384-well plates, per cent inhibition versus DMSO
# Conditions: 48 h, 5 µM, inhibitor
Compound,% Inhibition [%],% Inhibition (% Inhibition) [%]
O=C(/C=C/c1ccc(Cl)c(Cl)c1)NCCCCCN1CCC(n2c(=O)[nH]c3ccccc32)CC1 [TCMDC-139330],-42.06,
C=CCOC(=O)O[C@@H]1[C@@H](OC(=O)OCC=C)[C@@H](OC)O[C@H](COC(c2ccccc2)(c2ccccc2)c2ccccc2)[C@H]1OC(=O)OCC=C [TCMDC-139139],34.95,
CCOc1cc(C=NNc2nc(C)cc(-n3nc(C)cc3C)n2)ccc1O [TCMDC-124094],92.61,
COc1cc(NC(=O)/C=C/c2ccccc2Cl)cc(OCCN2CCC(O)(c3ccccc3)CC2)c1 [TCMDC-140934],-1.317,
Fc1ccc2nc(-c3cccc(-c4cccc(CN5CCN(c6ccncc6)CC5)c4)c3)[nH]c2c1 [TCMDC-132922],104.6,
COc1ccc(NC(=O)Nc2cccc(-c3ccc(-c4nc5cccc(C)c5[nH]4)s3)c2)cc1 [TCMDC-133242],1.322,
O=C(Nc1cccc(F)c1)c1ccc(C(=O)NC2CCN(CC3CCCCC3)C2)cc1 (centres unmarked) [TCMDC-136741],0.01446,
COc1cccc(C2(C)CCN(CCCCNC(=O)c3ccc(NC(=O)c4ccc(Cl)cc4)cc3)CC2)c1 [TCMDC-138368],-18.96,
CC(C)CNCc1ccc(-c2ccc(CN(C(=O)NCCc3ccccc3)C3CCN(Cc4ccccc4)CC3)cc2)cc1 [TCMDC-140623],92.24,
Nc1cc(-c2cc3c(OCc4ccccc4)cccc3[nH]2)ccn1 [TCMDC-134290],-55.8,
O=C(CCN1C(=O)c2ccccc2C1=O)N1CCN(CC=Cc2ccccc2)CC1 [TCMDC-125744],5.299,
CCNC(=O)c1ccc2c(c1)c(C)c(C)n2Cc1ccc(F)cc1 [TCMDC-124754],32.09,
CN1CCCN(c2ccnc3cc4c(cc23)N(C(=O)c2ccccc2Cl)CC4)CC1 [TCMDC-140239],27.46,
CN1CCC(NCc2ccc(-c3cnc(NCc4ccccc4)nc3)cc2)CC1 [TCMDC-134120],82.56,
COc1ccc(NC(=O)Nc2ccc(-c3ccccc3)cc2Cl)cc1N1CCN(C)CC1 [TCMDC-139137],-40.38,
COc1ccc(C2CCN(CCCCNC(=O)c3ccc(NC(=O)c4ccc(Cl)cc4)cc3)CC2)cc1Cl [TCMDC-138366],81.78,
CC(Cc1ccc(C(=O)OC(c2ccccc2)c2ccccc2)cc1)NCC(O)c1ccccc1 (centres unmarked) [TCMDC-131546],37.45,
C=CCOc1ccc(C(=O)Nc2nonc2-c2ccc(OC)c(OC)c2)cc1 [TCMDC-125178],71.05,
CC(C)NCC(=O)Nc1cccc(C(=O)Nc2cccc(C(F)(F)F)c2)c1 [TCMDC-124878],70.58,
O=C(Nc1ccc(Cn2ncc(N3CCCNCC3)c(Cl)c2=O)cc1)Nc1ccc(-c2ccccc2)cc1 [TCMDC-141928],,-32.1
CC1CCN(CC[C@H]2CCCN2S(=O)(=O)c2cccc(NC(=O)c3ccc(-c4ccccc4)cc3)c2)CC1 [TCMDC-141076],-81.19,
COc1cc(Cc2cnc(N)nc2N)ccc1OCc1csc(-c2ccc(Cl)cc2)n1 [TCMDC-138680],16.88,
COc1ccc(N2CCN(CCCOc3ccc(NC(=O)c4cc(Cl)cc(Cl)c4)cc3)CC2)c(OC)c1 [TCMDC-138225],-23.18,
CC(C)NCc1ccc(-c2ccc(NC(=O)c3cccc(Cl)c3)cc2)cc1 [TCMDC-132592],87.86,
Cc1cc(C)c(NC(=O)NC2CCN(CCCCCNC(=O)/C=C/c3ccc(Cl)c(Cl)c3)CC2)c(C)c1 [TCMDC-135717],-32.07,
O=C(CCNc1ccnc(NCCc2ccccc2)n1)Nc1ccccc1 [TCMDC-134809],42.97,
